The source of these data is PubChem BioAssay AID504445 (The Scripps Research Institute Molecular Screening Center, 2011).

The other results are listed elsewhere or left out. Values without a mark were called inactive. Activity calls are given as the source filed them.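 Rule for the calls: active = mean inhibition over triplicate wells above a set limit taken from the primary lipase screen (cut at about 34% in these data); inactive = the rest.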

One may read the inhibition as how much of the control response was suppressed.

Diacylglycerol lipase-beta (Homo sapiens), sequence (Q8NCG7 whole entry, looked up): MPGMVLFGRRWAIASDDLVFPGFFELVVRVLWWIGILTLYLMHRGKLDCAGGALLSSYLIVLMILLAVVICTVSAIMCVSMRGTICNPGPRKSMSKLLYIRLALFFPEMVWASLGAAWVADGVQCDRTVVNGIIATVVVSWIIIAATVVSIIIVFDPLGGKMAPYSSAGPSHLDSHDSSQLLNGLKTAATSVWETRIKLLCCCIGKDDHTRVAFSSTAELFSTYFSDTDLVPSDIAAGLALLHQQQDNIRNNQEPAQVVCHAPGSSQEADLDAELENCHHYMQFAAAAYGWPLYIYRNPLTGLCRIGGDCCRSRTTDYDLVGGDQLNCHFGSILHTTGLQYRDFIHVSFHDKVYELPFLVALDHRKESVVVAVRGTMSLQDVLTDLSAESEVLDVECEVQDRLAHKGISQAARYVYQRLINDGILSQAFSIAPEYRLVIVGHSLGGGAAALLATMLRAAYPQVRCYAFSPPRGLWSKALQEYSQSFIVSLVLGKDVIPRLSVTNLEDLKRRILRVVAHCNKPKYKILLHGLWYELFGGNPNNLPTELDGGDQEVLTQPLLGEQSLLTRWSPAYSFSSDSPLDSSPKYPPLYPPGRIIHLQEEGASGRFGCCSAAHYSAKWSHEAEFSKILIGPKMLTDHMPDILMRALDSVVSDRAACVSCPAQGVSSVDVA

This experiment concerns the target Diacylglycerol lipase-beta (Homo sapiens) (UniProt Q8NCG7). The experiment in a line: human DAGLB lipase activity inhibition – biochemical, fluorescence, HEK293T membranes, confirmation (AID 504445).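 Note: 0% = DAGLB with DMSO and 100% = wells lacking DAGLB enzyme.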 Conditions: HEK293T DAGLB membrane lysate, EnzChek fluorogenic substrate; at 5.17 µM; stronger effect = higher value.
Take `O=C(Oc1cccc(N2C(=O)C3C4c5ccccc5C(c5ccccc54)C3C2=O)c1)c1ccco1` (configuration not stated): the inhibition was 31.9%.

On to `Cc1oc2cc([N+](=O)[O-])c(O)c([N+](=O)[O-])c2c1C(=O)c1ccc(Br)cc1`, for which the inhibition was 49.9% (active).

On to `Cc1ccc(S(=O)(=O)/N=C2\C=C(NS(=O)(=O)c3ccc(C)cc3)C(=O)c3ccccc32)cc1`, for which the inhibition was 18.2%.

Turning to `Cc1ccc(/C=N/NC(=O)C(NC(=O)c2ccccc2)c2n[nH]c(=O)c3ccccc23)cc1` (configuration not stated), the inhibition is 27.9%.

With `COc1ccc(Br)cc1/C=N/Nc1ccc(S(=O)(=O)Nc2ccccc2C(=O)O)cc1[N+](=O)[O-]`, the inhibition is 27.4%.

`O=C(NNc1c2ccccc2nc2ccccc12)c1cc2ccccc2cc1O`: the inhibition is 63.4% (active).

As to `COc1cccc(/C=N/Nc2ccc(S(=O)(=O)Nc3ccccc3C(=O)O)cc2[N+](=O)[O-])c1O`, the inhibition was 49.7% (active).
